The results in this text go back to ChEMBL document CHEMBL3988442, “University of Dundee, Small-Polar-MMV Screening Library” (2021).

For part of these data: Entries with a potency or affinity are not part of this list.

Holding throughout (parameters): scale not given: direction of the effect not stated beside the values
The target in experiment [1] is Protein translocase subunit SecA (Escherichia coli (strain K12)) (UniProt P10408). In words: Assay to Identify E. coli SecA ATPase Inhibitors. It counts as functional. To be noted: 30 µM.
The target in experiment [2] is T1, Ubiquitin-activating enzyme e1, putative (Leishmania donovani (strain BPK282A1)) (UniProt E9BSI1).
T1 sequence (whole entry): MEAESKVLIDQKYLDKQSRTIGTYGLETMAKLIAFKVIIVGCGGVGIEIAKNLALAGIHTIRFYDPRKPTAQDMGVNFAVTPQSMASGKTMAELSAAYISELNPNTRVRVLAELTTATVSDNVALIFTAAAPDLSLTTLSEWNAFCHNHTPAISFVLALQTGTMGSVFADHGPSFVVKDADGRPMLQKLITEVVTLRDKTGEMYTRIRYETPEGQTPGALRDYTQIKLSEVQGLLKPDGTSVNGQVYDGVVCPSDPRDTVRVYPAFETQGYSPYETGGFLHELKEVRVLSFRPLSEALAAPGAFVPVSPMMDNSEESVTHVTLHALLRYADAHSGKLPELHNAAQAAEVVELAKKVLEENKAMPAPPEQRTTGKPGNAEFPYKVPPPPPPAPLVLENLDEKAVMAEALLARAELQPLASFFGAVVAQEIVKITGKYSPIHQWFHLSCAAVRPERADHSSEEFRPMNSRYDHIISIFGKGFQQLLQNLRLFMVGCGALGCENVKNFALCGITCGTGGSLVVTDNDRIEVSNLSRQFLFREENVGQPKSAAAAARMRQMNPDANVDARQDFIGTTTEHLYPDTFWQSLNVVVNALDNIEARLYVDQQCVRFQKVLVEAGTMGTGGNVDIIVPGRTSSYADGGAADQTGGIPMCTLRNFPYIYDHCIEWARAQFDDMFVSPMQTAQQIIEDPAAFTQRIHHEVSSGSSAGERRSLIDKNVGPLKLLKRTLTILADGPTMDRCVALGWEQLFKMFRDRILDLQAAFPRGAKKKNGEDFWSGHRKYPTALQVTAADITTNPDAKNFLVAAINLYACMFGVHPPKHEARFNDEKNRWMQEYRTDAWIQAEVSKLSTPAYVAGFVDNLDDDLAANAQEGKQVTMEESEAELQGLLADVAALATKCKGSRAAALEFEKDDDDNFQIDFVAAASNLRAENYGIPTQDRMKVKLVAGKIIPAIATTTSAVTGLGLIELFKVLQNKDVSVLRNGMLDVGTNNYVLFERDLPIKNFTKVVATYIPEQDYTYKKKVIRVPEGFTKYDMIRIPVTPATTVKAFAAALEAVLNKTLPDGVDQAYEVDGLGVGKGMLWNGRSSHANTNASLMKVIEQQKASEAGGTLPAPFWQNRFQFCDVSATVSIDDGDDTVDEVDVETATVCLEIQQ
In words: Leishmania donovani Ubiquitin Activating Enzyme (LdE1). It counts as functional. To be noted: 30 µM.

The target of experiment [3] is AMP-activated protein kinase, AMPK (Homo sapiens) (UniProt P54646+O43741+P54619+Q9UGJ0+Q9Y478+Q13131+Q9UGI9). In words: AMP-dependent Kinase enzyme assay. An in vitro enzyme assay that detects ADP turnover that is directly proportional to AMPK activity. This uses naive AMPK that is activated during the assay with MK-8722. It counts as functional. The note with it: 30 µM.

Experiment [4] has as its target Sialic acid-binding Ig-like lectin 9 (Homo sapiens) (UniProt Q9Y336). Put plainly: Hs-Siglec9 ALPHAscreen SOP 20170721. To be noted: 10 µM.
In experiment [5] the test system is Trypanosoma cruzi. Put plainly: Trypanosoma cruzi phosphomannomutase and mannose-1-phosphate guanylyltransferase assay. It counts as functional. The note with it: 10 µM.
Experiment [6] addresses T2, Arginase-2, mitochondrial (Homo sapiens) (UniProt P78540).
T2 sequence (whole entry): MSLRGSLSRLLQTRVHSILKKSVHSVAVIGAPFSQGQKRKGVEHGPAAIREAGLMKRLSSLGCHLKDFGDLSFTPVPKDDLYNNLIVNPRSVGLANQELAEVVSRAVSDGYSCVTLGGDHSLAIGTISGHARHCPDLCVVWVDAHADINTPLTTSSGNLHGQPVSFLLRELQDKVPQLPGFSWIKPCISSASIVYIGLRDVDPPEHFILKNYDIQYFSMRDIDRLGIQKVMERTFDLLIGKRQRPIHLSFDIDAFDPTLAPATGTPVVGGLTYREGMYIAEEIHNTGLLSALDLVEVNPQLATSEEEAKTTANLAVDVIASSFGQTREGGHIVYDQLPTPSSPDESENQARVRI
In words: in vitro enzyme assay to detect the production of urea directly proportional to the activity of Arginase II. Note: in the data most compounds retested in dose-response had high values. It counts as functional. The note with it: 33.3 µM.

Experiment [7] addresses T3, Proteasome subunit beta (Trypanosoma cruzi) (UniProt O96673).
T3 sequence (whole entry): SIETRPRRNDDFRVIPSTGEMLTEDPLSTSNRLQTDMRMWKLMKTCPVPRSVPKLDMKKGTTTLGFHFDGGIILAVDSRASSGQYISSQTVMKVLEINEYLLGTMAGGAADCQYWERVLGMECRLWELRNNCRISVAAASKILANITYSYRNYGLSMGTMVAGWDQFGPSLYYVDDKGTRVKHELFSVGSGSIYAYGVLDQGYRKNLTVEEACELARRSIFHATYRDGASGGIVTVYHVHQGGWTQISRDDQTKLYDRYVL
In words: Trypanosoma cruzi proteasome chymotrypsin-like activity (TcProtChymo) assay. Note: in the data most compounds retested in dose-response had high values. It counts as functional. The note with it: 9.37 µM.

The species entered for experiment [8] is Homo sapiens. In words: To identify inhibition of the IFN signalling (Jak-Stat) pathway via expression of an eGFP reporter gene under the control of an IFN-stimulated response element (ISRE) containing MxA promoter. The experiment is classed as functional. The note with it: 30 µM. On the technique in general: A reporter such as luciferase makes a cellular process visible.

Experiment [9] deals with T4, Tyrosyl-tRNA synthetase, putative (Trypanosoma cruzi (strain CL Brener)) (UniProt Q4DSP6).
T4 sequence (whole entry): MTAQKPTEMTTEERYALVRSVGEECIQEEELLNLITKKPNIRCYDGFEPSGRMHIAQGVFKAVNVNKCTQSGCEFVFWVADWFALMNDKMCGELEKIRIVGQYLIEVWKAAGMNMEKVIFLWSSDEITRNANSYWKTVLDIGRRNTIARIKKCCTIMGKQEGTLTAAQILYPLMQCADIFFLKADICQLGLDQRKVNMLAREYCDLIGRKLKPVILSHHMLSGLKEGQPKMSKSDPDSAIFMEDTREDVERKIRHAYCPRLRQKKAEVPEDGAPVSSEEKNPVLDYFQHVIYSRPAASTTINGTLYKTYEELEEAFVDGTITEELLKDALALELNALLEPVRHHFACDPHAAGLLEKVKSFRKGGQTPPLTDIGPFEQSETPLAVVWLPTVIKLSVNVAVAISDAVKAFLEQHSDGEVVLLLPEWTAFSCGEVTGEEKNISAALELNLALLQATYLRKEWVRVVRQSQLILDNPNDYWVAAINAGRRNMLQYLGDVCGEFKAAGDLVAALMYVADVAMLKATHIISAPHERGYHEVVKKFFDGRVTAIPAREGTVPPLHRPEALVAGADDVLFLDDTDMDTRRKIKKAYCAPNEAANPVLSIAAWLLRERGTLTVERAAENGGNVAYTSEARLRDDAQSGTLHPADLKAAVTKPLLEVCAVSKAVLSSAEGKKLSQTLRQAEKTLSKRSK
In words: Trypanosoma cruzi tyrosyl tRNA synthetase (TcYRS) _High Tyrosine SOP. Note: in the data most compounds retested in dose-response had high values. The note with it: 30 µM. It counts as functional.

The target in experiment [10] is T4, Tyrosyl-tRNA synthetase, putative (Trypanosoma cruzi (strain CL Brener)). In words: Trypanosoma cruzi tyrosyl tRNA synthetase (TcYRS) SOP. The experiment is classed as functional. To be noted: 30 µM.
Experiment [11] concerns the target Chromo domain-containing protein 1 (Saccharomyces cerevisiae (strain ATCC 204508 / S288c) (Baker's yeast)) (UniProt P32657). In words: ScCHD-1 Enzyme Inhibition Assay. Note: in the data most compounds retested in dose-response had high values. The experiment is classed as functional. The note with it: 30 µM.

Chain of Sialic acid-binding Ig-like lectin 9 (Homo sapiens) (Q9Y336 whole entry): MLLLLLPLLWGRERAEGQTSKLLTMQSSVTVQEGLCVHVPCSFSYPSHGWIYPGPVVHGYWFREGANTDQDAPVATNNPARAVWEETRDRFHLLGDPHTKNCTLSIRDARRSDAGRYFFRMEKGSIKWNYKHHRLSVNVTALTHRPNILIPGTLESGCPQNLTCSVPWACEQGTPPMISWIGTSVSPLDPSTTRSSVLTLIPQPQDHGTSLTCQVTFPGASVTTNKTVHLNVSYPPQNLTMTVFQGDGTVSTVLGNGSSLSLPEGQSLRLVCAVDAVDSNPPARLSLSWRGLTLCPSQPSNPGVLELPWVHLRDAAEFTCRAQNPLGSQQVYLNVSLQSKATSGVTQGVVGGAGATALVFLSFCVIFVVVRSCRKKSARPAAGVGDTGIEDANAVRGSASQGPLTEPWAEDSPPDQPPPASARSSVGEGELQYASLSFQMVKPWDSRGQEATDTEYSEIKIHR
Chain of Chromo domain-containing protein 1 (Saccharomyces cerevisiae (strain ATCC 204508 / S288c) (Baker's yeast)) (P32657 whole entry, the tested form may be a part): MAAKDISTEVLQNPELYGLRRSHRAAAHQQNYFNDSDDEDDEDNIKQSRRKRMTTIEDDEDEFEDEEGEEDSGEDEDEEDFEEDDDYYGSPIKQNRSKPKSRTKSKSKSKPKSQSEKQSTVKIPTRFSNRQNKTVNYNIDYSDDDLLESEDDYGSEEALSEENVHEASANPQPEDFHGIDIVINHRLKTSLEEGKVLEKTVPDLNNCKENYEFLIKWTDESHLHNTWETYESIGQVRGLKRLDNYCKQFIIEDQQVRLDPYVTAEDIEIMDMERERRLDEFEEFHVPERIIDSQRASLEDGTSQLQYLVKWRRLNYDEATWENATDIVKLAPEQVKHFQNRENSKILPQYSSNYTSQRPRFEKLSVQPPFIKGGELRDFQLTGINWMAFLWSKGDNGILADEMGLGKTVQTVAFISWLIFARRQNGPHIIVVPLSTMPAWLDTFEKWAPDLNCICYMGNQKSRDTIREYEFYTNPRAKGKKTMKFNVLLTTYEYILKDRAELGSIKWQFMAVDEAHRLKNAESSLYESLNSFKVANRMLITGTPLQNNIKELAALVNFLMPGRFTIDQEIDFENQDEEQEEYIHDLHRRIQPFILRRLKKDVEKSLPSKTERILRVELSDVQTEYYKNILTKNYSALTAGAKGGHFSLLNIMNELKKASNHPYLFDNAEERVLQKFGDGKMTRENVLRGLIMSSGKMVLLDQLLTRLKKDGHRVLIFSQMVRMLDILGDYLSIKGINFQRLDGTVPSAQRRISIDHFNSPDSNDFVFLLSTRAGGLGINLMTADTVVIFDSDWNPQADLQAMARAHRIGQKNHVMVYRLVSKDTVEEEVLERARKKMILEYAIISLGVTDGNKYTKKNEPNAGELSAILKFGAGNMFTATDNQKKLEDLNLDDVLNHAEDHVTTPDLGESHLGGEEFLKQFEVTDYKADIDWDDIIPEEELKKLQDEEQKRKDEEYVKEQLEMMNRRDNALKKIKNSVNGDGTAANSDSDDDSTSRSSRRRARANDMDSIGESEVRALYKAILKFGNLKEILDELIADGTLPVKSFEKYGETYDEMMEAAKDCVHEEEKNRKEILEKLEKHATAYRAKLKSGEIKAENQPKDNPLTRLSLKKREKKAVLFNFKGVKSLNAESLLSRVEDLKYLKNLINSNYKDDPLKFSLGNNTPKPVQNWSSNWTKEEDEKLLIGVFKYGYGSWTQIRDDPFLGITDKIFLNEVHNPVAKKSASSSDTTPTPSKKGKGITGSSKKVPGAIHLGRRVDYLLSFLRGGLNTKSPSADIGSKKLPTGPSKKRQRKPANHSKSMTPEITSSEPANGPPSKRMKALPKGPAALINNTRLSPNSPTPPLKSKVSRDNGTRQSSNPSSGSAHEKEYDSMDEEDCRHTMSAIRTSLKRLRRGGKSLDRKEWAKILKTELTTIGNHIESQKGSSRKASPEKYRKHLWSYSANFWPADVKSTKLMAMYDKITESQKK
Chain of Protein translocase subunit SecA (Escherichia coli (strain K12)) (P10408 whole entry): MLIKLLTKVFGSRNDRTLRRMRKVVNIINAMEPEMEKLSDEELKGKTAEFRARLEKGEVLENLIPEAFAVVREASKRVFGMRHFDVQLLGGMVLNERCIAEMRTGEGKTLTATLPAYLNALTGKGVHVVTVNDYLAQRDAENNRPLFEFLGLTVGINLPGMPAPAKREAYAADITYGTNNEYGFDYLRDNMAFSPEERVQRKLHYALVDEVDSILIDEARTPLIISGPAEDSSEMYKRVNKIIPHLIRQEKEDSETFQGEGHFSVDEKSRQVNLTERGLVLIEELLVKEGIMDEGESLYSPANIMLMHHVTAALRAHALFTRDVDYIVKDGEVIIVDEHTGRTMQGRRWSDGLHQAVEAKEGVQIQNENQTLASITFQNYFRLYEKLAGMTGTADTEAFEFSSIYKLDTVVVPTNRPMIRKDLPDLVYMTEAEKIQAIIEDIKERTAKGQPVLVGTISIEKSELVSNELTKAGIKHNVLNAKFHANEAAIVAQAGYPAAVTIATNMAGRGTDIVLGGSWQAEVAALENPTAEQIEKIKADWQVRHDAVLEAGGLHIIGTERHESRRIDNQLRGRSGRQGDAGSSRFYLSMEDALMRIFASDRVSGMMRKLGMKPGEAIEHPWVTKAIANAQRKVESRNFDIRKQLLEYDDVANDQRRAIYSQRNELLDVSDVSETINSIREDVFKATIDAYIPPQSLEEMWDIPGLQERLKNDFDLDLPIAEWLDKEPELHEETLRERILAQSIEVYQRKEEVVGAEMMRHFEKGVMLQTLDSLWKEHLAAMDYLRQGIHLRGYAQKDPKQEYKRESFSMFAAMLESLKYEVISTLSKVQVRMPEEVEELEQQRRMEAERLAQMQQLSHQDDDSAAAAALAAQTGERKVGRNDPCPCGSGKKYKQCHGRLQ

As to `Cc1occc1C(=O)N1CCOCC2(CCN(Cc3nccs3)C2)C1` (centres undefined), the Percent Effect is -0.601% in experiment [1]; 2.6% in [2]; 0.286% in experiment [3]; 7.22% in [4]; -0.688% in experiment [5]; 5.52% in experiment [6]. In addition, the Percent Effect in [7] is 9.82%; in experiment [8], -13.2%; in experiment [9], -3.23%; in experiment [10], -6.17%; in experiment [11] it was 2.92%.

As for `COc1ncccc1NC(=O)C1CCS(=O)(=O)C1` (centres undefined), the Percent Effect in experiment [1] is -5.85%; in experiment [2], 20.8%; in experiment [3], -1.47%; in experiment [4], -3.58%; in experiment [5] it was -5.99%; in experiment [6], -1.07%. For the same compound, the Percent Effect in [7] is 3.21%; in [8] it was 19.2%; in experiment [9], 3.88%; in experiment [10], 12.2%; in [11], -9.93%.

Take `CNc1cncc(C2CCCN2C(=O)c2ccc3oc(=O)n(C)c3c2)n1` (centres undefined): the Percent Effect is -2.39% in [1]; 14.9% in experiment [2]; 8.4% in experiment [3]; -7.77% in experiment [4]; 3.36% in experiment [5]; 0.696% in [6]. The Percent Effect in experiment [7] is 9.36%; in experiment [8], -8.91%; in experiment [9], 5.38%; in experiment [10], 3.9%; in experiment [11] it was -16.2%.

`CN(C)CC1(O)CCN(S(=O)(=O)c2ccc(F)cc2)C1` (centres undefined): the Percent Effect in experiment [1] is -4.76%; in [2], 20.3%; in experiment [3], 6.17%; in [4], -4.76%; in experiment [5], 3.36%; in [6] it was -3.94%. Further, the Percent Effect in experiment [7] is 17.3%; in [8], 10.1%; in experiment [9] it was 5.38%; in experiment [10] it was 9.09%; in experiment [11] it was 65.3%.

Regarding `O=C(CN1CCCC1Cn1cccn1)NC1CCOCC1` (centres undefined), the Percent Effect in experiment [1] is -0.811%; in experiment [2], 0%; in experiment [3], -3.32%; in experiment [4], -1.02%; in experiment [5], 0.772%; in experiment [6] it was -2.38%. Moreover, the Percent Effect in [7] was 13.6%; in experiment [8] it was -13.8%; in [9] it was 1.59%; in experiment [10] it was -12.2%; in experiment [11], -2.17%.

As to `O=C1COC2(CCN(Cc3cccs3)CC2)CN1c1ccccc1`, the Percent Effect was -2.08% in experiment [1]; 5.48% in [2]; 0.847% in [3]; 2.36% in experiment [4]; -1.39% in experiment [5]; -2.4% in experiment [6]. Moreover, the Percent Effect was 7.62% in experiment [7]; -0.737% in experiment [8]; 3.12% in [9]; 3.7% in [10]; -0.651% in experiment [11].

Turning to `Cc1nc(-c2ccccc2)sc1C(=O)NCCNc1ncccn1`, the Percent Effect was -4.03% in experiment [1]; -2.63% in [2]; -5.12% in experiment [3]; -0.445% in experiment [4]; -7.94% in experiment [5]; 4.32% in experiment [6]. The Percent Effect in experiment [7] amounted to 3.98%; in experiment [8], 8.09%; in [9], 6.4%; in [10], 11.1%; in experiment [11], 5.7%.

Take `CN1CCC(c2nnc(CN3CCC(O)CC3)n2C)CC1`: the Percent Effect in [1] was -3.38%; in [2], 8.22%; in experiment [3] it was 6.23%; in experiment [4] it was -1.15%; in experiment [5], -1.76%; in [6], 1.82%. In addition, the Percent Effect in experiment [7] was 8.87%; in [8], 1%; in experiment [9], 4.3%; in experiment [10] it was 15%; in [11], -4.74%.

In the case of `Cc1nc(C)n(CC2CCCN(Cc3nc(C)c(C)o3)C2)n1` (centres undefined), the Percent Effect in experiment [1] is -2.17%; in experiment [2], 21.6%; in experiment [3], -13.9%; in experiment [4], -7.46%; in [5] it was 2.92%; in [6] it was -12.8%. Besides, the Percent Effect is 17.7% in experiment [7]; 7.96% in experiment [8]; 1.48% in experiment [9]; 23.5% in [10]; -11% in experiment [11].
